According to PubChem BioAssay AID1159580 (chemical genetic matrix, 2015):
Screen size: about 5,500 compounds; about 2,000 (36%) were called active. About 18% were inconclusive and are not listed. Cut-off read from the data, not from the text of the source: active = normalized growth mostly below about 0.91 (no sharp cut-off); inconclusive = no clear call, values can overlap the other calls; inactive = mostly above about 0.92. This is one part of the list.

Test: chemical genetic growth profiling, strain panel (AID 1159580);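 note: tested at 20 µM; growth read once vehicle control cultures reached saturation at 30 °C; 1 = growth at the plate median or of vehicle wells; lower values mean less growth of the strain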
Conditions: growth OD

Measured: normalized growth

CCC(C)C(=O)OC1[C@@H]2CC3=C4CC(=O)O[C@@H](c5ccoc5)[C@]4(C)CCC3[C@@](C)(C2=O)[C@@H](CC(=O)OC)C1(C)C (stereo partly specified)
inactive: S. cerevisiae deletion strains, locus YJL187C, strain SWE1, stronger effect = lower value 1.01 | S. cerevisiae deletion strains, locus YJR066W, strain TOR1, stronger effect = lower value 0.91 | S. cerevisiae deletion strains, locus YJR075W, strain HOC1, stronger effect = lower value 1.01 | S. cerevisiae deletion strains, locus YKL009W, strain mrt4, stronger effect = lower value 0.965 | S. cerevisiae deletion strains, locus YKL068W, stronger effect = lower value 0.999 | S. cerevisiae deletion strains, locus YKL085W, strain MDH1 (second series), stronger effect = lower value 0.988 | S. cerevisiae deletion strains, locus YKL085W, strain MDH1, stronger effect = lower value 0.988 | S. cerevisiae deletion strains, locus YKL160W, strain elf1, stronger effect = lower value 1.01 | S. cerevisiae deletion strains, locus YKR001C, strain vps1, stronger effect = lower value 1.01 | S. cerevisiae deletion strains, locus YKR026C, strain gcn3, stronger effect = lower value 1.01 | S. cerevisiae deletion strains, locus YKR091W, strain srl3, stronger effect = lower value 1 | S. cerevisiae deletion strains, locus YLL001W, strain dnm1, stronger effect = lower value 1.01 | S. cerevisiae deletion strains, locus YLL026W, stronger effect = lower value 1 | S. cerevisiae deletion strains, locus YLL041C, strain sdh2, stronger effect = lower value 1.01 | S. cerevisiae deletion strains, locus YLR027C, strain aat2, stronger effect = lower value 1.02 | S. cerevisiae deletion strains, locus YLR039C, strain RIC1, stronger effect = lower value 0.974 | S. cerevisiae deletion strains, locus YLR058C, strain SHM2, stronger effect = lower value 1.01 | S. cerevisiae deletion strains, locus YLR102C, strain apc9, stronger effect = lower value 1 | S. cerevisiae deletion strains, locus YLR113W, strain HOG1, stronger effect = lower value 1.03 | S. cerevisiae deletion strains, locus YLR221C, strain rsa3, stronger effect = lower value 0.998 | S. cerevisiae deletion strains, locus YLR258W, strain gsy2, stronger effect = lower value 1.01 | S. cerevisiae deletion strains, locus YLR262C, strain YPT6 (second series), stronger effect = lower value 0.947 | S. cerevisiae deletion strains, locus YLR268W, strain sec22, stronger effect = lower value 0.989 | S. cerevisiae deletion strains, locus YLR320W, strain mms22, stronger effect = lower value 1.01 | S. cerevisiae deletion strains, locus YLR342W, strain FKS1 (second series), stronger effect = lower value 1 | S. cerevisiae deletion strains, locus YLR342W, strain FKS1, stronger effect = lower value 1 | S. cerevisiae deletion strains, locus YLR357W, strain rsc2, stronger effect = lower value 0.991 | S. cerevisiae deletion strains, locus YLR370C, strain arc18, stronger effect = lower value 1.01 | S. cerevisiae deletion strains, locus YLR371W, strain rom2, stronger effect = lower value 1 | S. cerevisiae deletion strains, locus YLR384C, strain iki3, stronger effect = lower value 1.02 | S. cerevisiae deletion strains, locus YLR418C, strain cdc73, stronger effect = lower value 1.04 | S. cerevisiae deletion strains, locus YML016C, strain PPZ1, stronger effect = lower value 0.997 | S. cerevisiae deletion strains, locus YML032C, strain rad52, stronger effect = lower value 1.01 | S. cerevisiae deletion strains, locus YML120C, strain ndi1, stronger effect = lower value 1 | S. cerevisiae deletion strains, locus YML124C, strain tub3, stronger effect = lower value 1.01 | S. cerevisiae deletion strains, locus YMR058W, strain fet3, stronger effect = lower value 1.01 | S. cerevisiae deletion strains, locus YMR078C, strain ctf18, stronger effect = lower value 1.01 | S. cerevisiae deletion strains, locus YMR125W, strain sto1, stronger effect = lower value 1 | S. cerevisiae deletion strains, locus YMR129W, stronger effect = lower value 1.01 | S. cerevisiae deletion strains, locus YMR205C, strain PFK2, stronger effect = lower value 1 | S. cerevisiae deletion strains, locus YMR223W, strain ubp8, stronger effect = lower value 1 | S. cerevisiae deletion strains, locus YMR231W, strain pep5, stronger effect = lower value 0.973 | S. cerevisiae deletion strains, locus YMR307W, strain GAS1, stronger effect = lower value 1.05 | S. cerevisiae deletion strains, locus YNL067W, strain RPL9B, stronger effect = lower value 1.03 | S. cerevisiae deletion strains, locus YNL071W, strain lat1, stronger effect = lower value 1.01 | S. cerevisiae deletion strains, locus YNL128W, strain TEP1, stronger effect = lower value 0.995 | S. cerevisiae deletion strains, locus YNL183C, strain NPR1, stronger effect = lower value 0.927 | S. cerevisiae deletion strains, locus YNL209W, strain ssb2, stronger effect = lower value 1 | S. cerevisiae deletion strains, locus YNL233W, strain BNI4, stronger effect = lower value 0.995 | S. cerevisiae deletion strains, locus YNL248C, strain rpa49, stronger effect = lower value 1 | S. cerevisiae deletion strains, locus YNL250W, strain rad50, stronger effect = lower value 1.03 | S. cerevisiae deletion strains, locus YNL271C, strain bni1, stronger effect = lower value 1 | S. cerevisiae deletion strains, locus YNL298W, strain CLA4, stronger effect = lower value 1.02 | S. cerevisiae deletion strains, locus YNL307C, strain MCK1, stronger effect = lower value 1 | S. cerevisiae deletion strains, locus YNL322C, strain KRE1 (second series), stronger effect = lower value 0.999 | S. cerevisiae deletion strains, locus YNR049C, strain mso1, stronger effect = lower value 1.01 | S. cerevisiae deletion strains, locus YNR052C, strain pop2, stronger effect = lower value 1.01 | S. cerevisiae deletion strains, locus YOL012C, strain htz1 1.11 | S. cerevisiae deletion strains, locus YOL147C, strain pex11, stronger effect = lower value 1 | S. cerevisiae deletion strains, locus YOR001W, strain rrp6, stronger effect = lower value 1.01 | S. cerevisiae deletion strains, locus YOR061W, strain CKA2, stronger effect = lower value 0.995 | S. cerevisiae deletion strains, locus YOR069W, strain VPS5, stronger effect = lower value 1.01 | S. cerevisiae deletion strains, locus YOR070C, strain gyp1, stronger effect = lower value 1.01 | S. cerevisiae deletion strains, locus YOR080W, strain dia2, stronger effect = lower value 0.996 | S. cerevisiae deletion strains, locus YOR083W, strain WHI5, stronger effect = lower value 1 | S. cerevisiae deletion strains, locus YOR106W, strain vam3, stronger effect = lower value 1.02 | S. cerevisiae deletion strains, locus YOR136W, strain idh2, stronger effect = lower value 0.994 | S. cerevisiae deletion strains, locus YOR144C, strain elg1, stronger effect = lower value 1.01 | S. cerevisiae deletion strains, locus YOR184W, strain ser1, stronger effect = lower value 0.983 | S. cerevisiae deletion strains, locus YOR231W, strain MKK1, stronger effect = lower value 0.973 | S. cerevisiae deletion strains, locus YOR265W, strain rbl2, stronger effect = lower value 0.999 | S. cerevisiae deletion strains, locus YOR270C, strain vph1, stronger effect = lower value 1.03 | S. cerevisiae deletion strains, locus YOR290C, strain snf2, stronger effect = lower value 0.978 | S. cerevisiae deletion strains, locus YOR316C, strain cot1, stronger effect = lower value 1 | S. cerevisiae deletion strains, locus YPL051W, strain arl3, stronger effect = lower value 1 | S. cerevisiae deletion strains, locus YPL078C, strain atp4, stronger effect = lower value 1.04 | S. cerevisiae deletion strains, locus YPL106C, strain sse1, stronger effect = lower value 1.01 | S. cerevisiae deletion strains, locus YPL240C, strain hsp82, stronger effect = lower value 1 | S. cerevisiae deletion strains, locus YPL241C, strain CIN2, stronger effect = lower value 0.998 | S. cerevisiae deletion strains, locus YPL256C, strain CLN2, stronger effect = lower value 0.943 | S. cerevisiae deletion strains, locus YPR119W, strain clb2, stronger effect = lower value 1.01 | S. cerevisiae deletion strains, locus YPR141C, strain kar3, stronger effect = lower value 1.01 | S. cerevisiae deletion strains, locus YPR163C, strain tif3, stronger effect = lower value 1 | S. cerevisiae deletion strains, locus YPR167C, strain met16, stronger effect = lower value 0.995 | S. cerevisiae deletion strains, strain wtn01, stronger effect = lower value 0.993 | S. cerevisiae strains, strain wild type, stronger effect = lower value 0.978
